# Screening data deposited in PubChem by National Center for Advancing Translational Sciences (NCATS).
# The list is not random: actives were taken first. Their share in the collection is about 11%.
# Sfp PPTase inh – inhibitors of Bacillus subtilis Sfp phosphopantetheinyl transferase | Potency, µM, for inactives: largest response in the series, negative = inhibition, most hits filed as inhibitors | 310,000 compounds, 3.5% hits | Biochemical Sfp PPTase activity, qHTS | Q9F4F7;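 note: the enzyme is Sfp with the accession as filed and its product quenches rhodamine fluorescence; potency is the fitted concentration of half-maximal effect; 0% = enzyme reaction without inhibitor and -100% = no enzyme wells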
#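 After 15 min at room temperature with compound, 15 nM Sfp received 5 uM rhodamine-CoA plus 12.5 uM BHQ-2-ybbR (50 mM Hepes pH 7.6, 10 mM MgCl2). Rate came from the fluorescence difference over 30 min, ex 525/em 598 nm.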
# Tau fibril ThT – inhibitors of human tau fibril formation, thioflavin T binding | recombinant tau K18 P301L, heparin-induced fibrillization, ThT fluorescence | Potency, µM (doses to about 57.4 µM), inactives show at the top dose activity, negative = inhibition, most hits filed as inhibitors | 270,000 compounds, 2.1% hits | AID 1460; note: potency is the fitted concentration of half-maximal effect; nearly all actives have a fitted effect of over 55% in size
# Target sequence (P10636 561-689 P618L limits assumed): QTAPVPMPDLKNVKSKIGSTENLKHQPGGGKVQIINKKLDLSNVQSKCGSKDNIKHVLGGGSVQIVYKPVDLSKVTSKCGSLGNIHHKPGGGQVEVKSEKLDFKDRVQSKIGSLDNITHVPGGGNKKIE
#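 Using a mix of unlabeled (15 uM) and Alexa 594-labeled (0.24 uM) tau K18 P301L, heparin-triggered fibrillization over 6 hr at 37 C was scored by ThT fluorescence.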
# Tau fluor cs – counter-screen for tau fibril formation inhibitors; 280,000 compounds, 0.93% hits; tau K18 P301L (four-repeat tau fragment) Alexa594 fluorescence, heparin fibrillization; AID 1463; Potency, µM (doses to about 57.7 µM), for inactives: at the highest dose activity change, negative = decrease; note: potency is the fitted concentration of half-maximal effect; nearly all actives have a fitted effect of over 55% in size
#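 Human K18 P301L tau (15 uM unlabeled plus 0.24 uM Alexa 594-labeled, final) in 100 mM sodium acetate pH 7 was mixed with compound and 20 uM heparin and incubated 6 hr at 37 C.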
# FBPA coupling cs – coupling enzyme interference in Giardia aldolase counter-screen. activity change, negative = inhibition, % at 58.2 µM, hits read low. AID 2472. coupling enzyme system counterscreen, AmpLite Red fluorescence. 290,000 compounds, 0.67% hits; in the data active = activity change below about -30%
#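 Counterscreen lacking aldolase: glyceraldehyde-3-phosphate coupling-enzyme reagent preincubated 10 min at RT with compound (at 57.5 uM final), then substrate/coupling system with AmpLite Red added; fluorescence read at 525/598 nm after 20 min RT.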
# Tau FP inhib – tau fibrillization inhibition (FP); 280,000 compounds, 0.39% hits; Potency, µM (top dose mostly 57.7 µM), without a hit: at the highest dose activity, negative = inhibition, actives largely listed as inhibitors; K18 P301L tau heparin fibrillization, Alexa594 FP, 6 h; note: potency is the fitted concentration of half-maximal effect; nearly all actives have a fitted effect of over 55% in size
#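 Human K18 P301L fragment (15 uM unlabeled plus 0.24 uM Alexa 594-labeled) in 100 mM sodium acetate pH 7 with compound, aggregation induced by 20 uM heparin for 6 hr at 37 C. ThT (30 uM) added for 1 hr, then Alexa 594 FP read.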
# G9a block – blocks human histone lysine methyltransferase G9a | G9a H3K9 monomethylation, AlphaScreen, 2 h | Q96KQ7 | Potency, µM (highest dose often 102 µM), for the others: at the highest dose activity, negative = inhibition, actives largely listed as inhibitors | AID 504332 | 350,000 compounds, 8.8% hits; note: potency is the fitted concentration of half-maximal effect; nearly all actives have a fitted effect of over 75% in size
# Target sequence (Q96KQ7 913-1193 limits assumed): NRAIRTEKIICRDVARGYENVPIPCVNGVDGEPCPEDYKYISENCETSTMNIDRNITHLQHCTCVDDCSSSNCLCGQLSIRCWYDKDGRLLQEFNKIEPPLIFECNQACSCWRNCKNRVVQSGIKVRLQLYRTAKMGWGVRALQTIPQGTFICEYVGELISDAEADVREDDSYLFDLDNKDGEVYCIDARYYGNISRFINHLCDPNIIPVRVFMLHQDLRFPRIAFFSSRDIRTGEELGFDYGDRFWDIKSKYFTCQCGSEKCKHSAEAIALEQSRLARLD
#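 Signal arises when biotinylated H3K9 peptide, once monomethylated, bridges streptavidin donor and antibody-captured acceptor beads. Enzyme at 20 nM was preincubated 15 min with test compounds; peptide 500 nM and SAM 20 uM then reacted for 2 h.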
# Starred values were filed as active, the others as inactive; ? = inconclusive; nt = not tested or not shown; ! = not active in a repeat; [ ] = dose if it differs, or a comment. Unless noted, calls come from the whole dose curve; as a rule, active = well fitted curve in the direction sought with a large enough effect; inconclusive = small, poorly fitted or top-dose-only effect, or another doubt; inactive = no such curve, though single readings can be large; an effect the other way counts as inactive or inconclusive. Unless noted, % is set by controls: 0 for no effect and ±100 for the full control effect.
SMILES,Sfp PPTase inh,Tau fibril ThT,Tau fluor cs,FBPA coupling cs,Tau FP inhib,G9a block
N[C@H](Cn1ccc(=O)c(O)c1)C(=O)O,-3%,0%,2%,2,-6%,18%[21.5 µM]
CN1C(=O)C(Cc2cccc3ccccc23)C(=O)N(C)C1=O,-46%,25µM*,-20%,-21,?,?
COc1cc(CC2C(=O)N(C)C(=O)N(C)C2=O)ccc1OCc1ccccc1,-18%,?,-13%,-4,?,-23%[59 µM]
Cc1cccn2c(=O)c(/C=C(\C#N)c3nc4ccccc4s3)c(Oc3ccc(F)cc3)nc12,nt,?,-7%,nt,?,-25%[59 µM]
CCN1C[C@]2(COC(=O)c3ccccc3N3C(=O)C[C@H](C)C3=O)CC[C@H](OC)[C@@]34[C@@H]5C[C@H]6[C@H](OC)[C@H]5[C@](O)(C[C@@H]6OC)[C@@](O)([C@@H](OC)[C@@H]23)[C@@H]14,-6%,-6%,-7%,5,-4%,nt
Cc1cc(C=C2C(=O)N(C)C(=S)N(C)C2=O)c(C)n1-c1cccnc1,-2%,?,6%,4,8%,8.9µM*
CCOc1ccc(NC(=O)CSc2oc(-c3ccccc3)nc2S(=O)(=O)c2ccc(Cl)cc2)cc1,nt,-7%,?,nt,-10%,-32%[59 µM]
C=C1C([C@@H](O)C[C@H](C)C2O[C@@]3(CCCCO3)CC[C@H]2C)OC2CC[C@@]3(CC[C@@H](/C=C/[C@@H](C)C4CC(C)=C[C@]5(O4)O[C@H](C[C@@](C)(O)C(=O)O)CCC5O)O3)OC2[C@@H]1O (some centres not stated),-2%,0%,0%,nt,-4%,12%[59 µM]
CCOC(=O)c1oc2ccc(S(=O)(=O)n3nc(-c4ccc(Br)cc4)cc3N)cc2c1C,nt,4%,?,nt,?,-34%[59 µM]
COc1cc(/C=C2/C(=O)NC(=O)N(c3ccc(C)cc3)C2=O)cc(OC)c1OC,50µM*,-21%,-6%,0,-6%,-4%[12.7 µM]
Clc1ccccc1CN1CCN(c2ccccc2Cl)CC1,-18%,-23%,-14%,-2,0%,13µM*
O=C1NC(=O)N(c2ccc(F)cc2)C(=O)/C1=C/c1ccsc1,?,?,1%,0,2%,14µM*
Cc1cccn2c(=O)c(C=Nc3ccccc3)c(NCc3ccco3)nc12,50µM*,-10%,-9%,-9,0%,50µM*
Cc1ccc(-n2nc(C)c3c2OC(N)=C(C#N)C3c2cccs2)cc1 (configuration not stated),6%,?,?,2,2%,35µM*
O=[N+]([O-])c1ccc(Sc2nc3ccccc3o2)c([N+](=O)[O-])c1,-17%,14µM*,8.9µM*[quencher],-8,?,22µM*
CCOc1c(P(=S)(N(C)C)N(C)C)c(C)nn1-c1ccccc1,11%,-4%,-3%,-1,11%,?
Cc1ccc(/C=C2/C(=O)NC(=O)N(C)C2=O)cc1,?,?,-3%,-1,-16%,-26%[59 µM]
Cc1cc(C=C2C(=O)NC(=S)NC2=O)c(C)n1-c1ccc2c(c1)OCO2,45µM*,14µM*,?,-1,-8%,11µM*
O=C1OC(c2cc(I)c(O)c(I)c2)(c2cc(I)c(O)c(I)c2)c2ccccc21,40µM*,13µM*,7.1µM*[quencher],3,?,7.1µM*
COc1ccc(N2C(=O)NC(=O)/C(=C\c3ccccc3[N+](=O)[O-])C2=O)cc1,40µM*,?,-27%,1,-10%,8.9µM*
CC[C@@H]1CN2CCc3cc(OC)c(OC)cc3[C@H]2C[C@@H]1C[C@@H]1NCCc2cc(O)c(OC)cc21,2%,nt,nt,1,nt,-1%[21.5 µM]
CCCCCCOc1ccc(CN2CCN(C)CC2)cc1,0%,3%,4%,2,5%,?
C[C@@H](C1CC[C@@]2(O)C3=CC(=O)[C@@H]4C[C@@H](O)[C@@H](O)C[C@]4(C)[C@H]3CC[C@]12C)[C@H](O)CCC(C)(C)O (some centres not stated),2%,nt,nt,4,nt,nt
CCc1ccc(N2C(=O)NC(=O)/C(=C\C=C\c3ccco3)C2=O)cc1,50µM*,10µM*,-7%,-2,13µM*,-128%[59 µM]
COc1ccc(CN2C(=O)NC(=O)/C(=C/c3cc(OC)c(OC)c(OC)c3)C2=O)cc1,79µM*,nt,-12%,8,-2%,45µM*
SMILES,Sfp PPTase inh,Tau fibril ThT,Tau fluor cs,FBPA coupling cs,Tau FP inhib,G9a block
NCCc1c[nH]c2ccc(C(N)=O)cc12,21%,-5%,-3%,1,5%,35µM*!
CC(C)=CCCC(C)CN(C)CCc1ccccn1 (configuration not stated),-7%,-3%,4%,2,0%,8.9µM*
O=C(c1ccccc1)N1CCN(CCc2ccccc2)CC1,5%,nt,nt,3,nt,?
CN(C(=O)Cc1ccc(Cl)c(Cl)c1)[C@@H](CN1CCCC1)c1cccc(OCC(=O)O)c1,-2%,2%,-1%,2,-8%,nt
O=C(O)CF,33%,-7%,-5%,1,-4%,nt
Cc1csc(B(O)O)c1,41%,-10%,-2%,0,0%,nt
O=C(COc1ccc(Br)cc1)N1CCN(Cc2ccncc2)CC1,-7%,?,-17%,0,-13%,18µM*
C=C1C(=O)O[C@@H]2C[C@@H](C)[C@H]3C=CC(=O)[C@]3(O)C[C@@H]12,12%,16µM*,-4%,-2,?,19%[59 µM]
CCCCCCCCCCCCCC(=O)O[C@@H]1[C@@H](C)[C@@]2(O)[C@@H](C=C(CO)C[C@@]3(O)C(=O)C(C)=C[C@@H]23)C2C(C)(C)[C@@]21OC(C)=O (some centres not stated),nt,-13%,-5%,nt,4%,7.9µM*!
S=c1[nH]nc(Cn2c(-c3ccccn3)nc3ccccc32)n1-c1ccc2c(c1)OCCO2,79µM*,?,-14%,-6,9%,-135%[59 µM]
CC12CN3CC(C)(CN(C1)P3(=O)Oc1ccccc1)C2=O (configuration not stated),-1%,-3%,5%,1,4%,40µM*
CN1CCC[C@@H]1c1cccnc1,22%,-6%,2%,nt,-5%,-43%[59 µM]
COc1cc2c(cc1OC)[C@@H]1C(=O)c3ccc(OC)c(CC=C(C)C)c3OC1CO2 (some centres not stated),?,-27%,-29%,-11,-8%,nt
O=C(C1CCCN(S(=O)(=O)c2cccc3nsnc23)C1)N1CCN(c2cccc(Cl)c2)CC1 (configuration not stated),nt,-13%,-20%,nt,2%,?
CN(C)C(=S)SSC(=S)N(C)C,3.5µM*!,?,-18%,-45*!,?,1.3µM*
